Several values for one entry are separate records, joined by “and”; a condition that tells them apart may be missing. Identical values can stand only once. About 1,500 (0.58%) of roughly 260,000 compounds were called active. Roughly 5% stayed inconclusive and do not appear here. A selection follows. Measured potencies and affinities stand elsewhere. Unmarked numbers belong to inactive results.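 How the source made its calls: active means inhibition above a set limit at one or more doses, reproduced on every date tested; inconclusive means results disagree between test dates, or hit never tested in dose response; inactive means the rest.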

This assay has as its target Virion infectivity factor (Human immunodeficiency virus type 1 group M subtype B (isolate BH10)) + Virion infectivity factor (Human immunodeficiency virus type 1 group M subtype B (isolate BRU/LAI)) + Virion infectivity factor (Human immunodeficiency virus type 1 group M subtype B (isolate PCV12)) + Virion infectivity factor (Human immunodeficiency virus type 1 group M subtype B (isolate HXB2)) + DNA dC->dU-editing enzyme APOBEC-3G (Homo sapiens) (UniProt P69720+P69721+P69722+P69723+Q9HC16). As to the kind of experiment: HIV-1 Vif–A3G interaction blockers – biochemical, TR-FRET, GST-Vif 1-94, biotin-A3G peptide, dose response retest, primary screen (AID 1117319).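 Further: Vif residues 1-94 fused to GST binding biotinylated APOBEC3G peptide 110-148; 0% = full assay without inhibitor and 100% = GST in place of GST-Vif.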 To be noted: TR-FRET GST-Vif / biotin-A3G peptide binding; stronger effect = higher value. For orientation: In TR-FRET formats the signal depends on donor and acceptor labels being close together.
As to `Cc1cc2c(ccc3c2no[n+]3[O-])nn1`, the inhibition was 7.27%.

Consider `[O-][n+]1onc2c3ccnnc3ccc21`, for which the inhibition is 0.24%.

Consider `CCOc1ccc(CCNC(=O)c2cccc(S(=O)(=O)N3CCCCC3)c2)cc1OCC`, for which the inhibition was -3.3%.

For the compound `O=C(Cn1c(=S)[nH]c2ncccc2c1=O)NCCc1ccccc1`, the inhibition was -0.88%.

On to `O=C(NCCCN1CCOCC1)c1ccc2c(=O)n(Cc3ccccc3)c(=S)[nH]c2c1`, for which the inhibition is -10.2%.

With `CCOC(=O)C1=C(Cc2ccc(OC)cc2)C(=O)c2ccccc2C1=O`, the inhibition was 24.3%.

In the case of `CCOC(=O)C1=C(O)c2ccccc2C(=O)/C1=C\c1ccc(CC)cc1`, the inhibition is 31.5%.

For the compound `CCN(CC)/C(=N\S(=O)(=O)c1ccc(F)cc1)c1ccccc1`, the inhibition is 3.32%.

As for `COCCNC(=S)N1CCCN(c2nc3cc(C)ccc3cc2C#N)CC1`, the inhibition is 3.12%.

Turning to `Cc1ccc(S(=O)(=O)N(Cc2ccccc2)c2ccccc2C(=O)NCc2cccnc2)cc1`, the inhibition was 1.8%.

Consider `O=c1[nH]nc(CNc2ccc(C(F)(F)F)cc2)c2ccccc12`, for which the inhibition was -3.84%.

With `COc1ccc(NCc2n[nH]c(=O)c3ccccc23)cc1`, the inhibition was 4.49%.

As for `CC(NC(=O)COC(=O)c1cc(S(=O)(=O)N2CCOCC2)ccc1F)c1ccccc1` (stereo not drawn), the inhibition is 4.22%.

In the case of `Cc1ccc(S(=O)(=O)Nc2cccc(C(=O)N3CCC(C(N)=O)CC3)c2)cc1`, the inhibition is -11.3%.

Turning to `O=C(CSc1nc2ccccc2c(=O)n1-c1ccccc1Cl)Nc1cccc(S(=O)(=O)N2CCOCC2)c1`, the inhibition is 12.8%.

In the case of `Cc1cc(C)nc(NS(=O)(=O)c2ccc(NC(=O)c3cc(=O)c4ccccc4o3)cc2)n1`, the inhibition was -13.1%.

Take `Cc1ccc(C(=O)NC(=S)NNC(=O)COc2ccc([N+](=O)[O-])cc2)cc1`: the inhibition was -1.27%.

Turning to `Cc1cc(C=C2C(=O)c3ccccc3C2=O)c(C)n1-c1cccc(C(=O)O)c1`, the inhibition is 24.6%.

With `Cc1cc(/C=C2/NC(=O)N(c3ccccc3)C2=O)c(C)n1-c1cccnc1`, the inhibition was 5.85%.

Regarding `Cc1cccc(N2C(=O)CC(N3CCN(c4ccccc4)CC3)C2=O)c1` (stereo not drawn), the inhibition is 6.83%.

For the compound `Cc1ccc(N=C2NC(=O)CS2)cc1`, the inhibition was 32.9%.

As to `Cc1ccccc1N=C1NC(=O)CS1`, the inhibition is -1.84%.

`CCOC(=O)C(NC(=O)c1cccc(Cl)c1)(Nc1sc2c(c1C(N)=O)CCC2)C(F)(F)F` (stereo not drawn): the inhibition was 30.9%.

As to `Nc1nc2nc(-c3ccc(F)cc3)cc(C(F)(F)F)n2n1`, the inhibition was 12.1%.

On to `COc1ccc(NS(=O)(=O)c2cccc(C(=O)NNC(=O)c3cccc(NC(C)=O)c3)c2)cc1`, for which the inhibition was 2.28%.

As to `COc1ccc(NS(=O)(=O)c2cccc(C(=O)NNC(=O)c3ccccc3O)c2)cc1`, the inhibition was 9.79%.

As to `CCc1ccc(N(C(=O)CNC(=O)c2ccco2)C(C(=O)NCC2CCCO2)c2ccccc2)cc1` (stereo not drawn), the inhibition is 6.06%.

On to `O=C(CCNC(=O)c1ccccc1Cl)Nc1nc(-c2ccccc2Cl)cs1`, for which the inhibition is 15.5%.

As to `NC(=O)c1ccc(-n2nnnc2SCc2ccccc2)cc1`, the inhibition was -2.97%.

As for `COC(=O)c1ccccc1-c1ccc(/C=N/NC(N)=O)o1`, the inhibition is -4.17%.

Turning to `COC(=O)c1ccccc1-c1ccc(C=O)o1`, the inhibition was -12.2%.

Consider `COc1cc(/C=C(\C#N)c2ccccn2)cc(OC)c1O`, for which the inhibition is 7.21%.

With `COc1cc(C(=O)Oc2cccc(C=O)c2)cc(OC)c1OC`, the inhibition is 8.54%.

`CCc1ccc(OCc2nnc(SCc3ccc(C(=O)O)cc3)o2)cc1`: the inhibition is -1.45%.

Take `O=C(O)c1ccc(CSc2nnc(COc3ccccc3)o2)cc1`: the inhibition was -5.6%.

On to `CSCCC(NC(=O)c1ccccc1Cl)C(=O)N1CCN(c2ccccn2)CC1` (stereo not drawn), for which the inhibition is -6.33%.

As for `COc1ccc(-c2noc(CCC(=O)N3CCN(c4cccc(C(F)(F)F)c4)CC3)n2)cc1`, the inhibition was 22.9% and -0.11%.

On to `CC(C)N(Cc1ccccc1)C(=O)COC(=O)C1CCN(c2ccc(C(F)(F)F)cn2)CC1`, for which the inhibition was -3.12%.

Take `O=C1C(=O)c2c(ccc3ccccc23)-c2ccccc21`: the inhibition was -6.35%.

Take `Oc1ccc2ccccc2c1Br`: the inhibition is 0.97%.

For the compound `CCCCCCCCC#Cc1nc(C)ccc1OC`, the inhibition is -3.1%.

Regarding `CCOC(=O)N1C2=NC(C(=O)OC)=C(C(=O)OC)[C@@H]3Nc4ccccc4[C@]23C[C@H]1C(=O)OC`, the inhibition is 4.32%.

Take `C[C@H]1CN([C@@H](C)CO)C(=O)CCCn2nncc2CO[C@@H]1CN(C)C(=O)NC1CCCCC1`: the inhibition is 1.5%.

Regarding `O=C(O)c1ccccc1C(=O)Nc1ccc(-n2nccc2C(F)(F)F)cc1`, the inhibition was -1.72%.

Turning to `O=C(CNc1ccc(F)cc1)N/N=C1\CCCc2ccccc21`, the inhibition was -0.54%.

Regarding `COC(=O)CSc1nc(N)nc(C)c1Cl`, the inhibition was -8.89%.

For `CC1=C(C(=O)N2CCOCC2)C(c2ccc(O)cc2)NC(=S)N1` (stereo not drawn), the inhibition was 17.4%.

`c1ccc2c3c(cc(N4CCOCC4)c2c1)OC1(N2CCOCC2)CCCCC1O3` (stereo not drawn): the inhibition was -2.4%.

For `COc1cc(OC)cc(C(=O)N[C@H](C(=O)Nc2cc(C)cc(C)c2)C(C)C)c1`, the inhibition is -1.59%.

As to `COc1ccc(OC)c2[nH]c(=O)c(CCNC(=O)C(=O)c3c(C)[nH]c4ccccc34)cc12`, the inhibition is 2.37%.

With `CC[n+]1cccc(-c2nc3ccccc3s2)c1`, the inhibition is 5.45%.

In the case of `COC(=O)CSc1nnc(CNC(=O)c2cccc(C)c2)n1-c1ccccc1OC`, the inhibition is 6.5%.

For `CCOC(=O)CSc1nnc(CNC(=O)Cc2ccccc2)n1-c1ccccc1OC`, the inhibition was -6.46%.

`Cc1ccc(CNC(=O)C2CC2c2ccccc2)cc1` (stereo not drawn): the inhibition was -6.49%.

As for `CN(CC(=O)Nc1c(Cl)cccc1Cl)C(=O)Cc1ccsc1`, the inhibition was -2.32%.

Turning to `Cc1cc(NC(=O)C2CC(c3ccc(F)cc3)=NO2)no1` (stereo not drawn), the inhibition is 0.56%.

With `CCc1cc2cccc(C)c2nc1SCC(=O)Nc1nonc1C`, the inhibition was 32.8%.

Consider `COc1ccccc1CN(Cc1ccco1)S(=O)(=O)c1ccc(-n2cnnn2)c(OC)c1`, for which the inhibition is 0.86%.

Take `COc1cc(S(=O)(=O)N(Cc2ccccn2)Cc2ccco2)ccc1-n1cnnn1`: the inhibition is -2.53%.

In the case of `CN[C@H]1C[C@H]2c3[nH]c4ccccc4c3CCN2C(=O)[C@H]1[C@H](C)O`, the inhibition is -5.11%.

`O=[N+]([O-])c1cc(F)c(N2CCCCC2)cc1N1CCOCC1`: the inhibition is 8.86%.

Take `N#Cc1cc(N2CCCCC2)c([N+](=O)[O-])cc1C#N`: the inhibition was -2.18%.

For `CCN(c1ccccc1)S(=O)(=O)c1ccc(Oc2ccccc2)c(N)c1`, the inhibition was 2.08%.

For the compound `COc1ccc(C2=NOC(C(=O)NCc3cccs3)C2)cc1` (stereo not drawn), the inhibition is -3.82%.

As to `COc1cccc(C2=NOC(C(=O)NCc3cccs3)C2)c1` (stereo not drawn), the inhibition is -3.08%.

As to `COc1cc(-n2c(C)nc3ncn(-c4ccccc4)c3c2=O)cc(OC)c1OC`, the inhibition was 2.62%.

With `CC(=O)Nc1ccc(OCC(O)Cn2cccn2)cc1` (stereo not drawn), the inhibition was -6.52%.

As to `CCCN(CC(=O)Nc1ccccc1C)C(=O)C1CCN(C(=O)Nc2ccccc2)CC1`, the inhibition is -0.04%.

Take `O=C(Oc1ccccc1)c1cccc(N2C(=O)CCC2=O)c1`: the inhibition was -0.79%.

Consider `N#Cc1c(Nc2cccc(F)c2)sc2c(O)cc(=O)[nH]c12`, for which the inhibition is -5.54%.

Turning to `CS(=O)(=O)N(CC(=O)Nc1ccc2c(c1)OCCO2)Cc1ccccc1`, the inhibition is 24.5%.

With `CS(=O)(=O)N(CCc1ccccc1)CC(=O)Nc1ccc2c(c1)OCO2`, the inhibition is 13.8%.

With `O=C(CCc1ccc(S(=O)(=O)NCCc2ccccc2)cc1)NCc1ccc2c(c1)OCO2`, the inhibition was -2.37%.

Take `CCCNS(=O)(=O)c1ccc(CCC(=O)Nc2ccc3c(c2)OCO3)cc1`: the inhibition was 2.82%.

With `CC1(C)Cc2c(sc3nc(SCC(=O)N4CCOCC4)nc(N)c23)CO1`, the inhibition is 3.98%.

Take `CSc1nc(C)cc(OCC(=O)n2nc(C)cc2C)n1`: the inhibition is 1.86%.

With `CC(=O)Nc1sc2c(c1C(c1ccccc1)N1CCOCC1)CCCC2` (stereo not drawn), the inhibition is 5.78%.

Regarding `CCOC(=O)c1ccc(NC(=O)C(=O)NCc2ccncc2)cc1`, the inhibition was 27%.

Regarding `O=[N+]([O-])c1c(NCCO)cc(N2CCC3(CC2)OCCO3)c2nonc12`, the inhibition is -8.02%.

In the case of `CC(=O)OCCNc1cc(N2CCN(C)CC2)c2noc3c2c1C(=O)c1ccccc1-3`, the inhibition was 3.2%.

Regarding `CCOC(=O)c1coc(C(=O)OCC)c1C(=O)OCC`, the inhibition was -10.9%.

Consider `COc1ccc(-c2csc(NC3=NCCCCC3)n2)cc1`, for which the inhibition is -3.94%.

For the compound `O=C1NC(=S)N/C1=C/c1cc([N+](=O)[O-])ccc1O`, the inhibition is 0.15%.

As to `O=C1NC(=S)N/C1=C\c1cccc([N+](=O)[O-])c1`, the inhibition is 0.47%.

On to `O=C(/C=C\Nc1ccccn1)c1ccccc1`, for which the inhibition is 1.92%.

Consider `O=C(/C=C\Nc1ccc2c(c1)OCO2)c1ccccn1`, for which the inhibition was -6.96%.

Consider `O=C(NCc1cccnc1)c1cc2nc(-c3cccs3)cc(C(F)(F)Cl)n2n1`, for which the inhibition was -9.65%.

In the case of `CCOc1ccc(NCc2nc3ccccc3n2CCOc2ccccc2)cc1`, the inhibition was 11.4%.

For the compound `COc1ccc(NCc2nc3ccccc3n2CCOc2ccc(C)cc2)cc1`, the inhibition was 8.44%.

In the case of `CCCn1c(CNc2ccc(Br)cc2)nc2ccccc21`, the inhibition is -3.54%.

In the case of `Cn1c(CNc2ccccc2O)nc2ccccc21`, the inhibition is 17.5%.

Turning to `CCOC(=O)n1c(=O)oc2cc(S(=O)(=O)N3CCOCC3)ccc21`, the inhibition was 9.96%.

For `COc1ccc(Cc2nnc(SCC(=O)NCc3ccco3)o2)cc1`, the inhibition was 3.47%.

One may read the inhibition as the drop in the measured response relative to a control, in per cent.
